Screens deposited in PubChem by National Center for Advancing Translational Sciences (NCATS).
In the library only some 1.4% were active in any assay of this set; here they are far more common.
p53 reactivation: restores transcriptional activity of mutant p53 | H1299 p53-A138V BP100-luciferase reporter, luminescence, 24 h | Potency, µM (highest dose often 92.2 µM), without a hit: at the highest dose activity change, positive = activation, hits mostly activators | 0.063% of 320,000 active; also: potency is read from the fitted curve at half-maximal effect; % of control where 0% means no effect; nearly all actives have a fitted effect of over 45% in size
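H1299 (p53-null), stable ts p53-A138V + BP100-Luc; 1000 cells/well, Opti-MEM/10% FBS; cpd 4 pt, 1:5; 24 h, 37 deg C, 5% CO2; detection reagent 10 min RT; luminescence.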
GLS inhibitor: glutaminase GLS (human) inhibition; GLS enzymatic activity, qHTS titration; Potency, µM (doses to about 45.5 µM), for the others: top-dose activity change, negative = inhibition, hits mostly inhibitors; 0.21% of 410,000 active; also: potency is read from the fitted curve at half-maximal effect; % is scaled to controls: 0 for no effect and ±100 for the full control effect
Target sequence (O94925 whole entry, looked up): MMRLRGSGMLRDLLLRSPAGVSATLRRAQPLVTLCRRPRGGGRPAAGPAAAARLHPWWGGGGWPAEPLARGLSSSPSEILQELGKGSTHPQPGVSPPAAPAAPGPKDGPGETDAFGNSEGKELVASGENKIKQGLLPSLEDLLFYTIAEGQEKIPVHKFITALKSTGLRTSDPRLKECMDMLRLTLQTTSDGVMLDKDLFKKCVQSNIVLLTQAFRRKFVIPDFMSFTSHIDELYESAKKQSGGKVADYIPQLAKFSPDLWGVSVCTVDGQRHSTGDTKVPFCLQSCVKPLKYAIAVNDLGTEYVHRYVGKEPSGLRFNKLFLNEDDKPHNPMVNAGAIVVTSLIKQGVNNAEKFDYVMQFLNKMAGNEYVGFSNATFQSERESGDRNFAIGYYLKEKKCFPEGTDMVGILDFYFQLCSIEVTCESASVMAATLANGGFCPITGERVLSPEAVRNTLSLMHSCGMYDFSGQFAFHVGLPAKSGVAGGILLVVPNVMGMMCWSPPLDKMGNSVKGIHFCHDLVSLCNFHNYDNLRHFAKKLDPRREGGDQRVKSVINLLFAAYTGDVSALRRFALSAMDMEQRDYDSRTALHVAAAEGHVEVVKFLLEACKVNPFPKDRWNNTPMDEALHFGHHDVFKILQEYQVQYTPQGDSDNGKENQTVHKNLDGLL
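Glutamate formation by hKGA was monitored fluorometrically using coupled glutamate oxidase, HRP and Amplex Red. Substrate was added as 1 mM L-glutamine solution; incubation was 30 min at RT after an initial read.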
BRCA1 expr act: activators of BRCA1 expression; MCF7-BRCA1-FFLuc reporter, luminescence, 48 h; response scale: scaled: vehicle 0%, 10 µM genistein 100%; Potency, µM (top dose mostly 46.1 µM), without a hit: at the highest dose activation, hits mostly activators; 1.1% of 380,000 active; AID 624202; also: potency is read from the fitted curve at half-maximal effect; nearly all actives have a fitted effect of over 80% in size
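MCF7-BRCA1-FFLuc cells, 2000/well in phenol-red-free MEM, attached 2 h then treated 48 h at 37 C. Luciferase luminescence read 15 min after reagent; normalized to genistein maximum activation (10microM) and DMSO, concentration-response fitted.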
TSHR antag: blocks TSH signaling through the human TSH receptor | 0.2% of 330,000 active | TSHR-expressing cells, TSH-stimulated cAMP HTRF, 2 h; hits give low values | activity change, negative = inhibition, % at 11.5 µM | P16473;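 active = activity change below a set negative limit, meaning inhibition stronger than a set level, cut at about -70% in these data; inconclusive = activity change between two set negative limits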; also: % is scaled to controls: 0 for no effect and ±100 for the full control effect
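TSHR-expressing cells, 200/well, pre-treated with compound, then stimulated with EC80 TSH (4nM final) for 2 hours at 37 deg C. cAMP measured by competitive HTRF: anti-cAMP cryptate antibody in lysis buffer plus cAMP-d2, read after 30 minutes at room temperature.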
TCR act: activators of T cell receptors; AID 504894; 330,000 tested, under 10 active; Potency, µM (titrated, usually from 9.22 µM), for inactives: at the top dose activation of IL-2 secretion, actives largely listed as activators; primary human leukocytes, anti-CD3, IL-2 HTRF, 48 h; also: % of control where 0% means no effect
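HTRF read-out of IL-2 secretion: europium cryptate donor excited at 320nm, d2 acceptor emission at 665nm. Cells were primary human leukocytes incubated 48 hr with compounds and a-CD3 beads, supplying TCR signal only.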
N370S GC: N370S glucocerebrosidase modulation, Gaucher chaperone candidate; P04062; N370S GC spleen homogenate, 4MU-glucoside fluorescence; Potency, µM (series often up to 59.4 µM), without a hit: at the highest dose activity change, negative = inhibition, usual class: inhibitors; 0.092% of 330,000 active;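 also: potency is read from the fitted curve at half-maximal effect; 0% = full enzyme activity and -100% = no enzyme basal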
Starred values were filed as active, the others as inactive; ? = inconclusive; / = no result given; [ ] = remark or other dose. Unless noted, calls follow the shape of the dose curve; as a rule, active = well fitted curve in the direction sought with a large enough effect; inconclusive = small, poorly fitted or top-dose-only effect, or another doubt; inactive = no such curve, though single readings can be large; an effect the other way counts as inactive or inconclusive.

SMILES | p53 reactivation | GLS inhibitor | BRCA1 expr act | TSHR antag | TCR act | N370S GC
COC(=O)c1cccc(CN2C(=O)C(C)Sc3cc(Cl)ccc32)c1 (stereo not drawn) | / | 1% | 5µM* | / | / | /
Cc1cc(C(=O)NCc2cccs2)c(C)o1 | 4% | 0% | 4% | 6 | -1% | 1%
O=C(NOCc1ccccc1)c1ccc(Cl)cc1Cl | 18% | -4% | -55% | -8 | 1% | /
Cc1ccc(C2N=C(Nc3nc4ccccc4o3)NC3=C2C(=O)CC(C)(C)C3)cc1 (stereo not drawn) | / | / | 5% | / | / | /
O=C(Cc1ccccc1)Nc1ccc(NC(=O)c2ccco2)nc1 | ? | 2% | 5.6µM* | -3 | 8% | 5%
CSCC[C@H](NC(=O)[C@H](CO)NC(=O)[C@H](Cc1ccc(O)cc1)NC(=O)[C@@H](N)CO)C(=O)N[C@@H](CCC(=O)O)C(=O)N[C@@H](Cc1cnc[nH]1)C(=O)N[C@@H](Cc1ccccc1)C(=O)N[C@@H](CCCNC(=N)N)C(=O)N[C@@H](Cc1c[nH]c2ccccc12)C(=O)NCC(=O)N[C@@H](CCCCN)C(=O)N1CCC[C@H]1C(=O)N[C@H](C(=O)NCC(=O)N[C@@H](CCCCN)C(=O)N[C@@H](CCCCN)C(=O)N[C@@H](CCCNC(=N)N)C(=O)N[C@@H](CCCNC(=N)N)C(=O)N1CCC[C@H]1C(=O)N[C@H](C(=O)N[C@@H](CCCCN)C(=O)N[C@H](C(=O)N[C@@H](Cc1ccc(O)cc1)C(=O)N1CCC[C@H]1C(=O)N[C@@H](CC(N)=O)C(=O)NCC(=O)N[C@@H](C)C(=O)N[C@@H](CCC(=O)O)C(=O)N[C@@H](CC(=O)O)C(=O)N[C@@H](CCC(=O)O)C(=O)N[C@@H](CO)C(=O)N[C@@H](C)C(=O)N[C@@H](CCC(=O)O)C(=O)N[C@@H](C)C(=O)N[C@@H](Cc1ccccc1)C(=O)N1CCC[C@H]1C(=O)N[C@@H](CC(C)C)C(=O)N[C@@H](CCC(=O)O)C(=O)N[C@@H](Cc1ccccc1)C(=O)O)C(C)C)C(C)C)C(C)C | / | / | / | / | / | 1%
Cc1nn2cc(-c3ccc(Cl)cc3)cnc2c1Cl | 24% | -3% | 3.2µM* | 2 | 2% | 6%
CC(CN(C)C)CN1c2ccccc2S(=O)(=O)c2ccccc21 (stereo not drawn) | / | -7% | / | / | / | /
CSc1ccccc1NC(=O)Nc1ccccc1 | 14% | -1% | 65% | 4 | / | -10%
CCN1CCc2c(sc(NC(=O)c3ccc(S(=O)(=O)N4CCCC4)cc3)c2C(=O)NC)C1 | 35µM* | 7% | -30% | 5 | 3% | -24%
c1ccc(-c2nc(-c3ccccc3)c(NC3CCCCC3)o2)cc1 | / | / | / | / | / | -6%
COC(=O)c1cc(-c2ccc(Br)cc2)on1 | 0% | 18% | -6% | 8 | -2% | 0%
COc1ccc(C2Nc3ccccc3NC3=C2C(=O)CC(C)(C)C3)cc1O (stereo not drawn) | 18% | 13µM* | -16% | -9 | / | -1%
Cc1ccc(/C=N/NC(=O)C(O)c2ccccc2)o1 (stereo not drawn) | -5% | 3% | -2% | 7 | 3% | -3%
Cc1ccc(S(=O)(=O)CCC(=O)c2cccc([N+](=O)[O-])c2)cc1 | -30% | -24% | -49% | -105* | / | -3%
CCOc1cc(/C=C/c2ccc3cccc([N+](=O)[O-])c3n2)cc(Cl)c1O | 14% | 26% | -74% | -72* | 4%[46.1 µM] | 9%
Oc1c(N=Nc2nn[nH]n2)ccc2ccccc12 | / | 20µM* | -64% | / | / | /
Cc1ccccc1NC(=O)c1ccccc1OCC(=O)Nc1ccc(Br)cc1 | / | / | -41% | / | / | /
COc1ccc(NC(=O)C/C(C)=N/NC(=O)c2cccs2)c([N+](=O)[O-])c1 | 24% | -24% | 14% | 7 | -5% | 1%
CC(C)(C)CC(=O)Nc1ccc(Nc2ccccc2)cc1 | ? | -3% | 6.3µM* | -2 | 5% | 4%
CCCCOc1ccc(CC(=O)N(C)O)cc1 | / | / | -25% | / | / | /
CCc1nnc(NC(=O)Nc2ccccc2OC)s1 | 15% | 0% | 6.3µM* | -4 | 4% | 24%
C=CCc1cccc(/C=N/NC(=O)CN2CCN(Cc3ccccc3)CC2)c1O | / | / | / | / | / | -1%
COc1ccc(Nc2ncnc3c2nc2n3CCCCC2)cc1 | / | 8% | 10µM* | / | / | /
CCN(c1ccccc1)S(=O)(=O)c1ccc(NC(=O)c2nc(S(C)(=O)=O)ncc2Cl)cc1 | -17% | 3% | -68% | -89* | -2% | -2%
SMILES | p53 reactivation | GLS inhibitor | BRCA1 expr act | TSHR antag | TCR act | N370S GC
O=C(Nc1ccc2nc(-c3ccc4nc[nH]c4c3)[nH]c2c1)c1cccs1 | -1% | -1% | 4% | 14 | / | 16%
OCCNc1nc(-c2cccnc2)nc2ccccc12 | -1% | -5% | 33% | 11 | -2% | 8%
O=C(Nc1ccc2[nH]ccc2c1)c1cccs1 | ? | 10% | 3.2µM* | 0 | -11% | 14%
O=C(Nc1ccc(F)c(F)c1)c1cnn2c1NC(=C1CC1)C=C2C(F)F | / | / | 3% | / | / | /
Cc1nc(NC(=O)c2oc3ccccc3c2C)sc1C(=O)N(C)C | 17% | -3% | 13µM* | -3 | 4%[46.1 µM] | 9%
O=C(NNC(=O)c1cccc2ccccc12)c1ccc2c(c1)OCO2 | 11% | -4% | ? | -5 | 7% | 4%
O=C(OCCNc1nc(-c2ccccc2)nc2ccccc12)c1cccnc1 | -1% | 5% | -52% | -4 | 4% | 7.1µM*
Cc1ccc(S(=O)(=O)N(Cc2ccccc2)c2ccccc2C(=O)N2CCCCC2)cc1 | -6% | -14% | -57% | -78* | 0% | 26%
CCOC(=O)C1CCN(c2ncnc3c2oc2ccccc23)CC1 | ? | -1% | 19% | -18 | 2% | 10%
O=C1CN(c2ccccc2)C(=S)N1C(=O)c1ccccc1 | 10% | 22% | 7.1µM* | 1 | 6% | 6%
COc1ccccc1Cn1c(=S)[nH]c2ccccc2c1=O | -3% | 20µM* | 4% | 20 | -3% | 0%
O=C(Nc1cc(Br)ccc1O)c1cc(-c2ccc3c(c2)OCO3)on1 | ? | 0% | 1.4µM* | 1 | -6% | -6%
O=c1oc2ccccc2n1CSc1nc2ccccc2s1 | ? | -16% | 13µM* | -21 | -3% | 4%
O=C(/C=C(\O)c1ccccc1)C(=O)NNC(=O)c1ccccc1 | 19% | 18% | 13µM* | 0 | 2% | -7%
CC(C)(O)C#Cc1ccc(C(=O)NCCC(=O)O)s1 | 1% | -7% | 2% | 14 | 3% | -5%
C#CCOc1ccc(/C=C2\SC(=S)N(Cc3cccnc3)C2=O)cc1 | 35µM* | 0% | -76% | -4 | -1%[46.1 µM] | -1%
O=C(Cn1cc(SCc2cccc(Cl)c2)c2ccccc21)N1CCOCC1 | 28µM* | 1% | ? | -17 | 1%[46.1 µM] | 9%
Cc1c(Cl)cccc1Nc1nc(N)nc(CSc2ncccn2)n1 | 9% | 5% | 10µM* | 1 | -10% | 23%
Clc1ccccc1OCCN1CCCCC1 | 6% | -6% | -2% | 12 | -14% | -3%
O=c1oc2ccc(Br)cc2cc1-c1nc2c(s1)CCc1ccccc1-2 | / | / | -18% | / | / | /
COc1ccc(C(=O)NNC(=O)C(=O)/C=C(\O)c2ccc(C)cc2)cc1 | -4% | 24% | -29% | 4 | -5% | -12%
CCC(Oc1ccc(F)cc1)C(=O)Nc1nc(-c2ccc(F)cc2)ns1 (stereo not drawn) | / | -2% | / | / | / | /
CC(C)C(=O)Nc1nnc(CCc2ccccc2)s1 | 10% | -1% | 62% | 28 | -2% | -4%
O=C(NOCc1ccccc1)c1ccccc1 | ? | 20% | 1.3µM* | 0 | 1%[46.1 µM] | -2%
Cn1cc([N+](=O)[O-])c(C(=O)Nc2ccc3nc(-c4ccccc4)[nH]c3c2)n1 | 22µM* | 4% | 4µM* | 6 | 2%[46.1 µM] | -6%
Cc1ccc(CNc2ccc(-c3nc(C(C)C)no3)cc2[N+](=O)[O-])cc1 | / | -9% | 0% | / | / | /
CC(C)(C)c1ccc(S(=O)(=O)CCc2ccccn2)cc1 | ? | 1% | 14µM* | 15 | 4% | 5%
O=C(c1cc2ccccc2[nH]1)c1cc2cc(O)ccc2[nH]1 | / | / | 36% | / | / | /
